Our source for the ETS1 binding intensity values is the supplement of paper PMC10681739.

This test has as its target T1, ETS1 (UniProt P14921).
T1 sequence: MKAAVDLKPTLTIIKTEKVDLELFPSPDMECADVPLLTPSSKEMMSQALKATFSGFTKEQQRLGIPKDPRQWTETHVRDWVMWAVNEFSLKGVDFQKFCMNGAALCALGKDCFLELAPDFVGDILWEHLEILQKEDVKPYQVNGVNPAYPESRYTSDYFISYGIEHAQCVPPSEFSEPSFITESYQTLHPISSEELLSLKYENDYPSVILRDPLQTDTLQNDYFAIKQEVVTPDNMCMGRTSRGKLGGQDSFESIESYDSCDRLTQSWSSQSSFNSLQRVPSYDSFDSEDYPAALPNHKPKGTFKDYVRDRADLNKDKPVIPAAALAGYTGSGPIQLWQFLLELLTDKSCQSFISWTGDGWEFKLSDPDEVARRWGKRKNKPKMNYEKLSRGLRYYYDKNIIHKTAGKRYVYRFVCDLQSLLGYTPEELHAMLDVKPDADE
Description: ETS1 binding intensity (PBM fluorescence), ETS1 alone (arbitrary fluorescence units); higher = stronger binding. To be noted: ETS1 concentration 1 nM; RUNX1 concentration 0 nM.
Take ACAGATGGTCCGGAACTTCAGAAAACCACTCATTGT: the ETS1 binding intensity stood at 583.
Regarding ATGACTTAGCAACATCCTGACAACCACTACATTGTC, the ETS1 binding intensity stood at 476.
As for TACCACCTCAGGATGTCTGAACCACATGCAAGCAGG, the ETS1 binding intensity was 439.
Take TAGGCCGGAAAGCACCACCGTCCTCCCGCAGGCCGC: the ETS1 binding intensity stood at 455.
For the sequence ACCAAACGTCACATCCGCGGTGCTGCTGTAATCCCA, the ETS1 binding intensity was 470.
Sequence TGGCTTGAGCTCAGGAAGTTGTGGCTGCAGTAAGCT showed an ETS1 binding intensity of 1470.
Regarding CAGCCAGCCAGGAAGCAGGGGCTGCGGGGCTGACAG, the ETS1 binding intensity came out at 691.
With GGAGGAAGAGAGGAAACGGGGGCGGCCGCAGCTTCT, the ETS1 binding intensity came to 836.
TTACTTCTCAGGAAGCGCTGTGGGGCTGGGGTTGCT came in with an ETS1 binding intensity of 676.
The same measure for CCATTCCCGGGCTTCCGCGGTGTCCCCACCCCCTAA: 673; for CCTGACTCTGGGTTTCCTCCCAGCCACAGACACCTG: 459; for ACCGGAAGGGCGGGGGCGTGGCGAGGTACCGCAGAC: 1170.
The same measure for GTCAGGAAACACATAGTTGTGTTTAACCTCAGGAAA: 466; for CTGCGCTTCCGCTTCACCCGGAGTACAGCGGTCCTG: 842.
For AACACTATTTCCTTTCTTGCTGCCCACATTTTAACA, the ETS1 binding intensity stood at 520.
The sequence ATGCGAGTCTGCTTCCTGCCACAAATCACAATTTGA yielded an ETS1 binding intensity of 665.
With CCATGAGGAGGGAGGAAATAGTGGTACGAGGGCTGC, the ETS1 binding intensity worked out at 1040.
Regarding TACATAGGCGGAAGTGGCCTGCGGGCGCCGGAGTTG, the ETS1 binding intensity came out at 3980.
CTGCGTCCCGGAAGGAGCGAGCTTGCGGAGCGTGAA: the ETS1 binding intensity is 710.
TGGGAAGGGTGAGGAGGAAGCGGTGGCCTTGCTCTG yielded an ETS1 binding intensity of 604.
As for CTTACAGATAAGGAAACTGAGGTTAAAATGTAGGGG, the ETS1 binding intensity is 681.
Sequence GCACCGTGGCACTTCCGCGAGCGCCGCAGGCCCTGC gave an ETS1 binding intensity of 461.
Take TCCTTTTCCGGTGGCGGCGCCGCGCGGTGAGGTTGT: the ETS1 binding intensity turned out to be 754.
The result for CGCCGGTCCCATATCCTTTCTGCGGGGTGAGCAGCA reads 465.
For TGTTTACTTCCTGGAGGCACTTTGGTTTTTCTTTCT, the ETS1 binding intensity stood at 490.
Take AGGAGTGAGGAAGTGAGGCTGGCCTTGTGGGTGTGG: the ETS1 binding intensity stood at 644.
Take CCATGCGCTGCTTCCTTCCACTTACCGCCCTCGCAC: the ETS1 binding intensity stood at 523.
The result for CGAGTCAGGAAATCACAGCTCTGCGGGTGGGCTCCT reads 458; that for GAGGAGGCTGAGGAGGAAGTGCGGTGGCTGTTCTGC, 1290; that for CTCAGCGGAAGAGCGGGCCTCTGGGCCGCAGTGACC, 478.
The same measure for GAACACGGAAACACTGAGCTTTTACTTTGACCACAC: 572; for CCGCCTCCGGAAGAATTCTCTGCGGGCATGTTGCTG: 736.
The result for CTGGCAGGCCTCACTTCCTCACCACATGGCCCTCCC reads 543.
Consider GCAAAGATACATCCTTCTCCCCACAGACTAAGTTTC, for which the ETS1 binding intensity came to 490.
The same measure for GCTTAGGCTCTTTCCTGTGTGGTGAGCACTAACCTC: 488; for CACCCAAGGATATGCTTTTTTTTGGCAAGCCACATC: 430.
As to GGGCAGCATCCTGTGCCTGCTTCTCTTACCCACATC, the ETS1 binding intensity is 494.
In turn, TCTGAGAATGCAGGATATGTGTGTGGTCTCTAGTCA returned an ETS1 binding intensity of 1240.
For the sequence ACGCTGGAATCGCGGAAACCGCCGGTGCACGTTGGA, the ETS1 binding intensity is 531.
